Source: PubChem (National Center for Advancing Translational Sciences (NCATS))
Marburg entry inh – inhibitors of Marburg virus binding or cell entry | Marburg virus pseudotyped entry inhibition, cell reporter | Potency, µM (top dose mostly 37.8 µM), inactives show top-dose activity change, negative = inhibition, usual class: inhibitors | 300,000 compounds, 1.8% hits | AID 540276; calls by dose curve; tested in HEK293 cells; further: potency means the concentration at half of the fitted maximal effect
Pf growth 48h – P. falciparum growth inhibition at 48 hours (one generation); P. falciparum luciferase growth in erythrocytes, 48 h; 310,000 compounds, 5.9% hits; Potency, µM (titrated, usually from 28.7 µM), without a hit: top-dose activity change, negative = inhibition, actives largely listed as inhibitors; further: potency means the concentration at half of the fitted maximal effect
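Luciferase-expressing P. falciparum in infected erythrocytes (2% hematocrit, 0.1% parasitemia final) in RPMI 1640/0.5% Albumax were exposed to compound for 48 hours at 37 C, 5% CO2; growth read as luminescence.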
HCMV inh – blocks human cytomegalovirus replication; HFF cells, HCMV-luciferase reporter, 72 h; stronger effect = lower value; AID 1259415; 410,000 compounds, 4.5% hits; activity change, negative = inhibition, % at 57.5 µM; in the data active means activity change below about -60%; inconclusive means no clear call, values can overlap the other calls; inactive means above about -39%
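Two compound doses tested in HFFs infected with HCMV-luciferase, MOI 1 PFU/cell, 72 h at 37C. Lysate luminescence read with OneGlo; data normalized against buffer-only and 10uM Salinomycin inhibitor controls.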
HCV inhibitor – inhibitors of hepatitis C virus infection | Huh7.5.1 HCVcc-Cre infection, luciferase reporter, 44 h | Potency, µM (titrated, usually from 41.8 µM), for inactives: top-dose activity change, negative = inhibition, most hits filed as inhibitors | 340,000 compounds, 3.4% hits | AID 651820; further: potency means the concentration at half of the fitted maximal effect
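Infectious HCV cell culture screen: compound-treated cells (1,000/well, pre-plated 4 h) are infected with HCVcc-Cre at roughly 0.5 moi and grown 44 h. Infection is quantified by luciferase signal after 15 min substrate incubation at room temperature.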
Pf growth 96h – inhibits malaria parasite growth, 96 h; Potency, µM (highest dose often 28.7 µM), inactives show top-dose activity change, negative = inhibition, actives largely listed as inhibitors; P. falciparum luciferase reporter growth, 96 h; 320,000 compounds, 6.9% hits; further: potency means the concentration at half of the fitted maximal effect
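Two-generation exposure (96 h) targets delayed-death phenotype. Reporter parasites carrying integrated firefly luciferase, in red cells at 2% hematocrit and 0.05% parasitemia final, kept at 37 C, 5% CO2; luminescence loss indicates inhibition.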
Lassa entry inh – blocks Lassa virus binding to or entry into cells; Lassa virus pseudotype entry inhibition, cell reporter; Potency, µM (titrated, usually from 37.9 µM), inactives show at the highest dose activity change, negative = inhibition, usual class: inhibitors; 300,000 compounds, 1.2% hits; AID 540256; calls by dose curve; tested in HEK293 cells; further: potency means the concentration at half of the fitted maximal effect; nearly all actives have a fitted effect of over 50% in size
Active calls of the source: *; i = inactive; ? = inconclusive; / = no result given; [ ] = remark or other dose. Hits are enriched below; roughly 14% of the tested compounds scored in any of these assays. Unless noted, the call rests on the fitted dose curve; in most records, active means well fitted inhibition curve with a large enough effect; inconclusive means small, poorly fitted or top-dose-only effect, or another doubt; inactive means no such curve, though single readings can be large or run the other way. On the % scale 0 is the no-effect control and ±100 the full control effect.

SMILES	Marburg entry inh	Pf growth 48h	HCMV inh	HCV inhibitor	Pf growth 96h	Lassa entry inh
CCN1CCCC1CNC(=O)c1cc([N+](=O)[O-])c(N(C)C)cc1OC (stereo not drawn)	/	2.6%	47.3	-3.5%	4.15µM*	/
O=C1/C(=N/n2cnnc2)c2ccccc2N1Cc1ccccc1	/	-11.1%	/	/	9.28µM*	/
COc1ccc(NC(=O)c2oc3ccccc3c2NC(=O)Cc2coc3c(C)c(C)ccc23)cc1	-17.8%[46.1 µM]	/	46.7	/	/	-8.7%[46.1 µM]
CCn1c(C(=O)NCc2cccc(Br)c2)cc2oc3ccccc3c21	?	/	-81.7*	/	/	/
COc1cc2c(cc1OC)C1(CCCC1)C(N)=C2C#N	?	?	?	3.16µM*	?	?
Cc1nn2c(c1-c1ccc(Cl)cc1)N=C(c1ccco1)CC2c1ccccc1 (stereo not drawn)	?	?	?	2.51µM*	16.5µM*	?
CCOc1ccc(S(=O)(=O)N2CCC(C(=O)Nc3cc(S(C)(=O)=O)ccc3Cl)CC2)cc1	/	10.4µM*	-32.3	0.3%	?	/
CCCCOC(=O)n1c(SCC(=O)N(CC)CC)nc2ccccc21	0.7%	-21.8%	1.6	0.3%	2.62µM*	17.3%
CCN(CC)S(=O)(=O)c1cccc(C(=O)Nc2ccc(Cl)cn2)c1	?	31.0%	-11.0	3.55µM*	17.2%	?
O=C(OCC(=O)N1CCN(c2ccccc2)CC1)c1ccc(Cl)nc1	7.3%[46.1 µM]	14.3%	-30.4	-5.1%	14.4%	-3.7%
COC(=O)c1cc([N+](=O)[O-])c(C)c(C)n1	/	/	-29.7	/	/	/
O=C(NCCc1ccccc1)c1ccc(S(=O)(=O)N2CCCCC2)cc1	/	/	45.1	/	/	/
Cc1cc(Br)cc2c(C(=O)Nc3c(C)n(C)n(-c4ccccc4)c3=O)cc(-c3cccs3)nc12	6.51µM*	0.0%	-62.9*	?	?	?
CC(C)/C=C1\CC/C(=C\c2cccnc2)C1=O	/	?	6.9	10.0%	157.6%	/
O=C(NCCN1CCC(n2c(=O)[nH]c3ccccc32)CC1)c1cc(F)cc(F)c1	/	/	-27.2	/	/	/
CC(C)COC(=O)COc1cc(Cl)c(Cl)cc1Cl	/	41.9%	10.7	2.8%	35.5%	/
COc1ccccc1NC1=C(NC(C)=O)C(=O)c2ccccc2C1=O	/	3.7µM*	-66.0*	?	?	/
c1ccc(Nc2nc(N3CCCC3)nc(N3CCCC3)n2)cc1	?	/	25.9	?	11.7µM*	?
COc1cccc(NC(=O)CN(C)C(=O)c2cccnc2Nc2cccc(C(F)(F)F)c2)c1	/	9.28µM*	/	?	?	/
CCCn1c(SCC(=O)Nc2cc(Cl)ccc2Cl)n[nH]c1=O	?	?	13.2	-25.9%	1.17µM*	?
COc1ccc(CN2CC(C(N)=O)Oc3ccccc32)cc1F (stereo not drawn)	-15.9%[46.1 µM]	18.8%	?	1.9%	11.4%	/
O=C(NCCCN1CCCC1)c1cc(Sc2ccc(F)cc2)nc2ccccc12	?	?	-39.4	16.7%	38.2%	/
COc1ccc(C(=O)NNC(=O)c2ccc(S(=O)(=O)N3CC(C)OC(C)C3)cc2)cc1 (stereo not drawn)	/	-5.3%	13.4	12.5%	1.47µM*	/
COc1cccc(CNC(=O)CC2C(=O)NCCN2CCCc2ccccc2)c1 (stereo not drawn)	/	?	38.8	9.0%	9.28µM*	/
CN(C(=O)c1ccc(NC(=O)Cc2ccc(NC(=O)C3CCCN(C(=O)C4CC4)C3)cc2)cc1)C1CC1 (stereo not drawn)	/	-7.7%	29.8	-4.1%	?	/
Cc1cc(C)cc(NC(=O)c2ccc(CN3CCc4ccccc4C3)cc2)c1	?	-23.4%	?	?	?	-7.2%
Cc1c(N(C)S(=O)(=O)c2cccc(C(=O)NC(C)C)c2)c(=O)n(-c2ccccc2)n1C	-4.8%[46.1 µM]	-69.5%	-18.4	-6.5%	11.7µM*	?
CC(C)COc1ccc(C(=O)OCC(=O)N(C)CC(=O)Nc2ccc(F)cc2)cc1	0.7%	5.8%	-7.3	3.9%	11.3%	?
